Measured values taken from PubChem BioAssay (NCATS).
Inconclusive results are not listed. Values without a mark were called inactive. Calls come from the whole dose curve; as a rule, active = well fitted inhibition curve with a large enough effect; inconclusive = small, poorly fitted or top-dose-only effect; inactive = flat fitted curve, though single readings scatter.
% is set by controls: 0 for no effect and ±100 for the full control effect.

Each compound was assayed against Calcium and integrin-binding protein 1 (Homo sapiens) (UniProt Q99828) (assay: Primary qHTS for Identification of Calcium Integrin Binding Protein 1 (CIB1) Competitor (AID 1508620; note: top concentration of the series differs between compounds)). Conditions: CIB1-GST / FITC-alphaIIb peptide fluorescence polarization; series mostly up to 114 µM; activity change, negative = inhibition: at the top concentration.
Calcium and integrin-binding protein 1 (Homo sapiens), sequence (Q99828 whole entry, looked up): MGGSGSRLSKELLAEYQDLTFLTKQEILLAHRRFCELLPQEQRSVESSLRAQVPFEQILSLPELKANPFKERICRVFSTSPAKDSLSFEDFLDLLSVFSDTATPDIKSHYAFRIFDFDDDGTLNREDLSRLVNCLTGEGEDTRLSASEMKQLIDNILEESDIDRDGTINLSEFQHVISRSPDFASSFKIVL
Outline: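 Fluorescence polarization competition: GST-tagged CIB1 (1 uM final) preincubated with compound 15 min at room temperature, then FITC-labelled alphaIIb peptide (100 nM final) added. After 15 min at room temperature, polarization read at Ex 480/Em 540.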
In the case of `Cc1ccc(OCCn2c(CCNC(=O)OC(C)(C)C)nc3ccccc32)cc1`, the “activity change, negative = inhibition” value was 1.28%.
With `Cc1ccc(N[S+](=O)([O-])c2cc3c(cc2NC2CC2)NC(=O)CC3)cc1C` the “activity change, negative = inhibition” value was -7.22%.
`O=C(Nc1cncc(-c2cccnc2)c1)c1cccs1` was tested, and the “activity change, negative = inhibition” value was -3.13%.
With `COc1cccc(CNc2ccc(S(=O)(=O)Nc3cccnc3)cc2)c1O` the “activity change, negative = inhibition” value was -4%.
`NC(=O)C1CCN(c2nc(-c3ccc(F)cc3)cs2)CC1` was tested, and the “activity change, negative = inhibition” value was 10.7%.
In the case of `COc1ccc(N2Cc3cccc(C(=O)O)c3C2=O)c(OC)c1`, the “activity change, negative = inhibition” value was -2.62%.
